Reference: PubChem BioAssay AID1159580 (chemical genetic matrix, 2015)
Where “and” joins values, the source holds several entries; their conditions need not be identical. Identical values can stand only once. About 2,000 (36%) of roughly 5,500 compounds were called active. About 18% were inconclusive and are not listed. Rule as the data show it: active = normalized growth mostly below about 0.91 (no sharp cut-off); inconclusive = no clear call, values can overlap the other calls; inactive = mostly above about 0.92. This is one part of the list.

Assay: chemical genetic growth profiling, strain panel (AID 1159580);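 also: tested at 20 µM; growth read once vehicle control cultures reached saturation at 30 °C; 1 = growth at the plate median or of vehicle wells; lower values mean less growth of the strain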
Settings: S. cerevisiae deletion strains, growth OD

Measured: normalized growth

CCC(C)C(=O)OC1[C@@H]2CC3=C4CC(=O)O[C@@H](c5ccoc5)[C@]4(C)CCC3[C@@](C)(C2=O)[C@@H](CC(=O)OC)C1(C)C (stereo not given in full)
inactive: locus YAL021C, strain ccr4, active compounds read low 1.02 | locus YAL026C, strain drs2, active compounds read low 1.01 | locus YAL030W, strain snc1, active compounds read low 1.01 | locus YBL061C, strain skt5, active compounds read low 1.01 | locus YBR009C, strain hhf1, active compounds read low 1.01 | locus YBR021W, strain FUR4, active compounds read low 1 | locus YBR023C, strain chs3, active compounds read low 1 | locus YBR171W, strain sec66, active compounds read low 1.01 | locus YBR229C, strain ROT2, active compounds read low 0.999 | locus YBR231C, strain swc5, active compounds read low 1.01 | locus YBR279W, strain paf1, active compounds read low 1.01 | locus YCL011C, strain gbp2, active compounds read low 1.01 | locus YCL016C, strain dcc1, active compounds read low 1.01 | locus YCL029C, strain bik1, active compounds read low 1 | locus YCL061C, strain MRC1, active compounds read low 1 | locus YCL069W, strain vba3, active compounds read low 1.02 | locus YCR088W, strain abp1, active compounds read low 1 | locus YDL005C, strain med2, active compounds read low 1 | locus YDL035C, strain GPR1, active compounds read low 0.987 | locus YDL040C, strain nat1, active compounds read low 0.991 | locus YDL074C, strain BRE1, active compounds read low 1.01 | locus YDL101C, strain DUN1, active compounds read low 1.02 | locus YDL185W, strain tfp1, active compounds read low 1.01 | locus YDL192W, strain arf1, active compounds read low 0.994 | locus YDR001C, strain nth1, active compounds read low 1 | locus YDR069C, strain doa4, active compounds read low 0.992 | locus YDR101C, strain arx1, active compounds read low 0.991 | locus YDR137W, strain rgp1, active compounds read low 0.961 | locus YDR159W, strain sac3, active compounds read low 0.998 | locus YDR162C, strain NBP2, active compounds read low 0.995 | locus YDR195W, strain ref2 0.987 | locus YDR297W, strain sur2, active compounds read low 1.01 | locus YDR318W, strain mcm21, active compounds read low 1 | locus YDR334W, strain swr1, active compounds read low 1 | locus YDR335W, strain msn5, active compounds read low 1.01 | locus YDR388W, active compounds read low 1.01 | locus YDR392W, strain spt3, active compounds read low 0.979 | locus YDR502C, strain sam2, active compounds read low 1.02 | locus YEL003W, strain gim4, active compounds read low 1.01 | locus YEL037C, strain rad23, active compounds read low 1.01 | locus YEL061C, strain CIN8 (second series), active compounds read low 1.01 | locus YER015W, strain faa2, active compounds read low 0.999 | locus YER016W, strain bim1, active compounds read low 0.999 | locus YER110C, active compounds read low 1.02 | locus YER111C, strain swi4, active compounds read low 0.99 | locus YER155C, strain BEM2 (second series), active compounds read low 1.01 | locus YER155C, strain BEM2, active compounds read low 1.01 | locus YER167W, strain BCK2, active compounds read low 1 | locus YFR010W, strain ubp6, active compounds read low 1.02 | locus YGL078C, strain dbp3, active compounds read low 1.02 | locus YGL086W, strain mad1, active compounds read low 1 | locus YGL167C, strain pmr1, active compounds read low 1.01 | locus YGL173C, strain kem1, active compounds read low 1 | locus YGL227W, strain vid30, active compounds read low 0.999 | locus YGL240W, strain doc1, active compounds read low 0.989 | locus YGL248W, strain PDE1, active compounds read low 1.01 | locus YGL253W, strain hxk2, active compounds read low 1.03 | locus YGR078C, strain PAC10, active compounds read low 1.02 | locus YGR135W, strain pre9, active compounds read low 1.04 | locus YGR229C, strain SMI1, active compounds read low 0.982 | locus YGR252W, strain gcn5, active compounds read low 1.02 | locus YHR013C, strain ard1, active compounds read low 1.01 | locus YHR027C, strain rpn1, active compounds read low 0.994 | locus YHR030C, strain SLT2, active compounds read low 0.959 | locus YHR079C, strain IRE1 (second series), active compounds read low 1.01 | locus YHR079C, strain IRE1, active compounds read low 0.95 | locus YHR094C, strain hxt1, active compounds read low 1 | locus YHR129C, strain ARP1, active compounds read low 1.01 | locus YHR142W, strain chs7, active compounds read low 1.04 | locus YHR200W, strain rpn10, active compounds read low 1 | locus YIL066C, strain RNR3, active compounds read low 0.998 | locus YIL073C, strain SPO22, active compounds read low 1.06 | locus YIL125W, strain kgd1, active compounds read low 0.998 | locus YIR030C, strain dcg1, active compounds read low 1 | locus YJL092W, strain hpr5, active compounds read low 1 | locus YJL095W, strain BCK1 (second series), active compounds read low 1 | locus YJL095W, strain BCK1, active compounds read low 1.04 and 0.958 | locus YJL115W, strain asf1, active compounds read low 1 | locus YJL129C, strain trk1, active compounds read low 1.01 | locus YJL134W, strain LCB3, active compounds read low 1 | locus YJL154C, strain vps35, active compounds read low 1 | locus YJL164C, strain tpk1, active compounds read low 1.02 | locus YJL166W, strain qcr8, active compounds read low 1.01 | locus YJL168C, strain set2, active compounds read low 1.01 | locus YJL187C, strain SWE1 (second series), active compounds read low 1.03
